Giardia FBPA inh = qHTS Assay for Inhibitors of Fructose-1,6-bisphosphate Aldolase from Giardia Lamblia | hit rate 0.71% among 290,000 | AID 2451, 2010 | purified Giardia FBPA | Potency, µM (doses to about 59.6 µM), for inactives: at the highest dose activity, negative = inhibition, usual class: inhibitors | A8B2U2; further: potency means the concentration at half of the fitted maximal effect; nearly all actives have a fitted effect of over 55% in size
Target sequence (A8B2U2 whole entry, looked up): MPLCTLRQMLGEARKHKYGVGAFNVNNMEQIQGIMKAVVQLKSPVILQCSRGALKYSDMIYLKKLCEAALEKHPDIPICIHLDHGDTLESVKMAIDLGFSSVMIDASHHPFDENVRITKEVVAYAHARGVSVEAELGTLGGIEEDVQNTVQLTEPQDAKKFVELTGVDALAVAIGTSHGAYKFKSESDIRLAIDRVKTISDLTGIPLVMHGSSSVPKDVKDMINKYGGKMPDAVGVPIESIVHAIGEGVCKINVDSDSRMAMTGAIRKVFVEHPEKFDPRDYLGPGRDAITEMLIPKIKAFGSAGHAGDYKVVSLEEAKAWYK
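Giardia FBPA (40 nM reagent) was preincubated 10 min at RT with compound (up to 57.5 uM final), then substrate plus GAPDH/TPI/NAD/arsenate coupling system with diaphorase/resazurin was added; resorufin fluorescence (525/598 nm) was read after 20 min.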
Sm TGR block = qHTS Assay for the Inhibitors of Schistosoma Mansoni Peroxiredoxins. Potency, µM (top dose mostly 114 µM), for inactives: top-dose activity change, negative = inhibition, hits mostly inhibitors. hit rate 3% among 360,000. purified TGR, DTNB reduction, TNB absorbance 405 nm. AID 485364, 2010. Schistosoma mansoni thioredoxin glutathione reductase (TGR), Q962Y6; further: potency means the concentration at half of the fitted maximal effect; nearly all actives have a fitted effect of over 60% in size
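First, TGR (20 nM dispensed) and NADPH were mixed with compound. Second, a 15 min room-temperature incubation followed. Third, further NADPH and then DTNB were added to start the reaction. Finally, TNB absorbance was monitored kinetically.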
HCMV antiviral = qHTS Assay for inhibitors of the human cytomegalovirus (HCMV) | HFF cells, HCMV-luciferase reporter, 72 h; active compounds read low | activity change, negative = inhibition, % at 57.5 µM | hit rate 4.5% among 410,000; in the data active means activity change below about -60%; inconclusive means no clear call, values can overlap the other calls; inactive means above about -39%
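Two-dose cell screen: HFF monolayers treated with compounds and infected with luciferase-expressing HCMV at 1 PFU/cell, 72 h at 37C, then lysed for luciferase measurement.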
RE007 growth inh = qHTS Assay for Inhibitors of the HIV-1 protein Vpr; S. pombe RE007 Vpr strain, BacTiter-Glo ATP luminescence, 24 h; Potency, µM (series often up to 92.2 µM), for inactives: top-dose activity change, negative = less growth, usual class: inhibitors; hit rate 0.21% among 360,000; AID 651644, 2012; active means well fitted falling curve with a large enough effect; inconclusive means small, poorly fitted or top-dose-only effect; inactive means no such curve, though single readings can be large or run the other way; further: potency means the concentration at half of the fitted maximal effect; nearly all actives have a fitted effect of over 50% in size
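Fission yeast strain RE007, carrying one chromosomally integrated HIV-1 vpr copy, was seeded at OD 0.01 in PMG+AL medium with 23 nL pinned compound. After 24 h at 30 °C and 99% humidity, viability was read by BacTiter-Glo luminescence.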
Tb PYK inh = qHTS of Trypanosoma Brucei Inhibitors. TbPYK enzyme, Kinase-Glo Plus ATP luminescence, 45 min. hit rate 0.12% among 410,000. pyruvate kinase (Trypanosoma brucei), Q57TT1. Potency, µM (highest dose often 76.8 µM), for the others: at the highest dose activity, negative = inhibition, most hits filed as inhibitors; further: potency means the concentration at half of the fitted maximal effect; nearly all actives have a fitted effect of over 50% in size
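TbPYK + substrate in 50 mM TEA pH 7.2, 100 mM KCl, 10 mM MgCl2, 0.05% BSA, 0.01% Tween-20; cpd pinned; ADP 130 uM final; 45 min RT; Kinase-Glo Plus 10 min; luminescence endpoint.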
FMDV antiviral = High Throughput Screening for Foot and Mouth Disease Virus Antivirals; Potency, µM (series often up to 57.9 µM), without a hit: at the highest dose activity change, negative = inhibition, usual class: inhibitors; hit rate 1.2% among 410,000; AID 1159524, 2015; FMDV antiviral cell-based qHTS; calls by dose curve; tested in HEK293T cells; further: read-out not given here; potency means the concentration at half of the fitted maximal effect; nearly all actives have a fitted effect of over 45% in size
The depositor's hits bear a star; ? = inconclusive; . = no result given; [ ] = dose if it differs, or a comment. Compounds with a hit are over-represented: about 7.7% of the library has one in this group of screens. Unless noted, the call rests on the fitted dose curve; in most records, active means well fitted curve in the direction sought with a large enough effect; inconclusive means small, poorly fitted or top-dose-only effect, or another doubt; inactive means no such curve, though single readings can be large; an effect the other way counts as inactive or inconclusive. On the % scale 0 is the no-effect control and ±100 the full control effect.

SMILES	Giardia FBPA inh	Sm TGR block	HCMV antiviral	RE007 growth inh	Tb PYK inh	FMDV antiviral
Cn1c(-c2ccccc2)c(O)c(=O)c2ccccc21	-4%[12.9 µM]	.	.	.	.	.
CCOc1ccc(Nc2cc(C)nc3c(C)cccc23)cc1	4%	1%	-76*	6%	1%	-22%
CCOC(=O)c1oc2ccc(S(=O)(=O)Nc3ccc4c(c3)n(C)c(=O)n4C)cc2c1C	-19%	-15%	-65*	-2%	3%	.
FC(F)(F)c1cccc(NC(=S)NCc2ccc(Cl)cc2)c1	-5%	-1%	-90*	16%	4%	-27%
CC(=O)N(Cc1cccnc1)c1nc2ccc(F)cc2s1	.	6%	-77*	.	-3%	-8%
Cc1ccc(NC(=O)COC(=O)c2cccc3c2C(=O)c2ccccc2C3=O)c(C)c1	-20%	6%	-67*	.	-4%	-4%
Cc1oc(-c2ccc(C(=O)NCc3ccc(Cl)cc3)cc2)nc1CS(=O)(=O)c1ccccc1	.	?	-69*	.	-14%	-26%
COc1ccc(/C=N/n2c(-c3cccs3)n[nH]c2=S)cc1	4%	?	-22	-6%	1.3µM*	-9%
O=C(NCc1ccccn1)c1cnn(-c2nccc(-c3cc4ccccc4o3)n2)c1C1CC1	.	.	.	.	.	-3%
Cc1ccc(CNC(=O)CCS(=O)(=O)c2cc(Br)cc3c2N(C(=O)C2CC2)CC3)o1	-9%	28µM*	30	-22%	-12%	-10%
CS(=O)(=O)Nc1ccccc1C(=O)Nc1cccc(Cl)c1	16%	-4%	-67*	6%	13%	.
COc1cc(-c2nc(S(=O)(=O)c3ccc(Cl)cc3)c(N3CCOCC3)o2)cc(OC)c1OC	1%	?	.	12%	27%	-14%
COc1ccccc1OCCCCCc1c(C)n[nH]c1C	-6%	6%	-61*	-2%	-6%	?
FC(F)(F)c1cc(NC(=S)Nc2ccc3cc4ccccc4cc3c2)cc(C(F)(F)F)c1	-9%	.	.	.	.	.
O=C(C1CCN(S(=O)(=O)c2cccnc2)CC1)N1CCN(c2ccc(Cl)cc2)CC1	5%	6%	-90*	-1%	-13%	?
CCOc1ccc(NC(=O)C2CCCN(c3nnc(-n4c(C)ccc4C)s3)C2)cc1 (stereo not given)	.	-26%	-17	.	-11%	-21%
CCN1CCN(C(=O)c2ccc(COc3cccc(Cl)c3)o2)CC1	4%	-12%	-69*	5%	2%	-18%
CC(C)NC(=O)C1CCN(C(=O)N2CCOc3ccc(Cl)cc32)CC1	.	-5%	4	.	-1%	-13%
COc1ccccc1CNS(=O)(=O)c1ccc2c(c1)CC(C)N2C(C)=O (stereo not given)	.	0%	-26	.	-2%	15%
CN(Cc1ccon1)C(=O)CC1C(=O)NCCN1Cc1ccccc1C(F)(F)F (stereo not given)	?	?	-1	-1%	0%	-7%
Cc1ccc(/C=N/Nc2nncc(-c3ccccc3)n2)o1	-6%	-2%	-2	-19%	2%	8%
COc1ccc(CN2CCC(C(=O)Nc3ccc(Oc4ccccc4)nc3)CC2)cc1F	5%	-19%	-70*	-3%	2%	?
O=C(Nc1cc(S(=O)(=O)N2CCOCC2)ccc1N1CCOCC1)c1ccc([N+](=O)[O-])s1	.	.	?	-19%	-18%	-20%
CSc1ncccc1C(=O)NCC1Cc2cc(F)cc(-c3cncnc3)c2O1 (stereo not given)	.	.	.	.	.	-22%
O=C(Nc1cccc(NC(=O)c2ccc(Br)o2)c1)c1ccccc1	8%	-22%	-11	-10%	0%	38%
SMILES	Giardia FBPA inh	Sm TGR block	HCMV antiviral	RE007 growth inh	Tb PYK inh	FMDV antiviral
O=C(NCC1Cc2cccc(-c3cnccn3)c2O1)C1COc2ccccc2O1 (stereo not given)	.	.	.	.	.	0%
COc1ccccc1N1CCN(Cc2cc(Br)c(O)c3ncccc23)CC1	?	3.2µM*	-95*	-10%	-2%	-25%
CC1CN(C(=O)c2ccc(COc3ccc(C(C)C)cc3)o2)CC(C)O1 (stereo not given)	0%	40µM*	53	0%	-4%	18%
Cc1nc(-c2cccc(S(=O)(=O)N3CCC(C(=O)NCc4ccccc4)CC3)c2)no1	.	0%	1	.	-2%	0%
Cc1ccc(N2C(N)=NC(N)=NC23CCCC3)c(C)c1	-5%	4%	-67*	6%	-6%	-18%
CC(=O)Nc1ccc(NC(=S)NC(=O)c2ccc(C(C)(C)C)cc2)cc1	.	.	.	.	-3%	.
O=C(/C=C/c1ccco1)c1ccccc1O	-7%	32µM*	-38	-21%	1%	30%
O=C(NC1CCCCCC1)c1c(O)c2cccc3c2n(c1=O)CCC3	4%	0%	.	.	.	.
CC1CCCN(Cc2c(O)ccc3c2O/C(=C\c2ccco2)C3=O)C1 (stereo not given)	-30%	25µM*	-14	-8%	-12%	-3%
CCNC(=O)c1cc2c(c(-c3cccc(-c4cccc(C(=O)N(C)C)c4)c3)n1)[C@H](CCO)N(S(=O)C(C)(C)C)C2 (stereo not given in full)	.	.	55	-3%	1%	-23%
COc1ccccc1C1CCN(Cc2ccccc2)CC1	?	-18%	-16	-12%	-5%	-12%
Cc1ccc2oc(-c3cc(NC(=O)c4ccc5c(c4)OCCO5)cc(C)c3O)nc2c1	.	3%	18	.	5%	18%
CCOc1cccc(NC(=O)c2sc3nc(-c4ccc(F)cc4)ccc3c2N)c1	.	-1%	-12	.	2%	-4%
O=[N+]([O-])C(/C=C(/Cl)[N+](=O)[O-])=C(N1CCCCC1)N1CCCCC1	-14%	25µM*	-24	1%	-3%	14%
O=C(OCC(=O)c1ccc(Cl)cc1Cl)c1ccc2c(c1)C(=O)N(c1cccc3ncccc13)C2=O	-3%	-4%	39	-21%	3%	-11%
CC(=O)C1=C(O)C(=O)N(CCc2ccccc2)C1c1ccccc1[N+](=O)[O-] (stereo not given)	10%	-23%	-9	6%	7%	-5%
Nc1ccc(-c2cc3ccccc3c(=O)o2)cc1	.	.	-62*	-11%	0%	?
COc1ccc2[nH]c(=O)c(CN(Cc3cccs3)C(=S)Nc3cccc(C)c3)cc2c1	2%	-7%	-66*	2%	-8%	-30%
COc1ccc(CNC(=O)N(C)C[C@@H]2OCc3ccccc3-c3c(n(C)c4ccccc34)C(=O)N([C@@H](C)CO)C[C@@H]2C)cc1	.	.	-24	.	.	.
O=C(CC(Nc1ccc(F)cc1)C(=O)O)c1ccccc1 (stereo not given)	-13%	1.8µM*	-102*	-14%	-21%	29%
